Assay results published in PubChem BioAssay (NCATS).
Inconclusive results are not listed. Activity calls are given as the source filed them. Calls come from the whole dose curve.

Test: Primary qHTS for inhibitors of SARS-S pseudo-typed particle cell entry (AID 1479145); note: nearly all actives have a fitted effect of over 45% in size
Conditions: SARS-S pseudotyped particle cell entry, luciferase reporter; series mostly up to 57.1 µM; activity change, negative = inhibition: at the top concentration
% is set by controls: 0 for no effect and ±100 for the full control effect.

SMILES	activity change, negative = inhibition	outcome
C[C@H](NC(CCc1ccccc1)C(=O)O)C(=O)N1CCC[C@H]1C(=O)O (stereo partly specified)	-29.1% (inactive)	–
CCN[C@H]1CN(CCCOC)S(=O)(=O)c2sc(S(N)(=O)=O)cc21	-21% (inactive)	–
O=C(O)CCCC[C@@H]1SC[C@@H]2NC(=O)N[C@@H]21	–	inactive
O=C(O)c1cc(O)c(O)c(O)c1	-14.9% (inactive)	–
Cc1cc(OI)c(C(C)C)cc1-c1cc(C(C)C)c(OI)cc1C	3.1% (inactive)	–
O=C(O)CCC(=O)O	–	inactive
C[C@](O)(CS(=O)(=O)c1ccc(F)cc1)C(=O)Nc1ccc(C#N)c(C(F)(F)F)c1	–	inactive
CO[C@@]1(NC(=O)C(C(=O)O)c2ccc(O)cc2)C(=O)N2C(C(=O)O)=C(CSc3nnnn3C)CO[C@@H]21 (stereo partly specified)	–	inactive
CC(=O)Nc1ccc(C(=O)O)cc1	-13.1% (inactive)	–
C[C@@H]1C[C@H]2[C@@H]3C[C@H](F)C4=CC(=O)C=C[C@]4(C)[C@@]3(F)[C@@H](O)C[C@]2(C)[C@@]1(O)C(=O)CO	–	inactive
COCCOC(=O)C1=C(C)NC(C)=C(C(=O)OC(C)C)C1c1cccc([N+](=O)[O-])c1 (stereo unspecified)	-29.8% (inactive)	–
NC(=O)c1ccc([N+](=O)[O-])cc1Cl	-34.1% (inactive)	–
CO[C@@H]1[C@@H](OC(N)=O)[C@@H](O)[C@H](Oc2ccc3c(O)c(NC(=O)c4ccc(O)c(CC=C(C)C)c4)c(=O)oc3c2C)OC1(C)C	-21.4% (inactive)	–
NC(N)=NC(=O)Cc1c(Cl)cccc1Cl	-14.4% (inactive)	–
Nc1ncnc2nc[nH]c12	-3.62% (inactive)	–
CCCCCCCCCCC[C@@H](C[C@@H]1OC(=O)[C@H]1CCCCCC)OC(=O)[C@H](CC(C)C)NC=O	–	inactive
COc1cc(NS(=O)(=O)c2ccc(N)cc2)nc(C)n1	2.57% (inactive)	–
CC(=O)OCC(=O)[C@@]1(O)CC[C@H]2[C@@H]3CCC4=CC(=O)CC[C@]4(C)[C@H]3C(=O)C[C@@]21C	-4.54% (inactive)	–
COC1CC(=C(c2cccs2)c2cccs2)C[N+](C)(C)C1 (stereo unspecified)	1.24% (inactive)	–

SMILES	activity change, negative = inhibition	outcome
CN[C@@H]1[C@H](O)[C@H](NC)[C@H]2O[C@@]3(O)C(=O)C[C@@H](C)O[C@H]3O[C@@H]2[C@H]1O	-14.1% (inactive)	–
CC(C(=O)O)c1ccc2c(c1)CC(=O)c1ccccc1S2 (stereo unspecified)	-10.1% (inactive)	–
CCc1cc2c(s1)-n1c(C)nnc1CN=C2c1ccccc1Cl	-14.6% (inactive)	–
CC(=O)Nc1c(I)cc(I)c(C(=O)O)c1I	-26.4% (inactive)	–
C[C@]12CC[C@@H]3c4ccc(OC(=O)N(CCCl)CCCl)cc4CC[C@H]3[C@@H]1CC[C@@H]2O	–	inactive
CCCCCCCCCCCCCCCCCC(=O)OCC(O)CO (stereo unspecified)	–	inactive
Nc1cc(C(Cl)=C(Cl)Cl)c(S(N)(=O)=O)cc1S(N)(=O)=O	-13.4% (inactive)	–
O=c1oc2ccccc2c(O)c1Cc1c(O)c2ccccc2oc1=O	-2.6% (inactive)	–
CC(=O)Nc1ccc(CC(=O)O)cc1	-12% (inactive)	–
CCCc1ccc(OCC(=O)N2CCN(C(=O)COc3ccc(CCC)cc3OC)CC2)c(OC)c1	-5.74% (inactive)	–
CS(=O)(=O)c1ccc([C@@H](O)[C@@H](CF)NC(=O)C(Cl)Cl)cc1	3.01% (inactive)	–
Cc1cc2c(cc1S(N)(=O)=O)S(=O)(=O)CCC2	–	inactive
CCn1cc(C(=O)O)c(=O)c2cc(F)c(N3CCNC(C)C3)c(F)c21 (stereo unspecified)	-68% (inactive)	–
CC(C)[C@H]1C(=O)N2CCC[C@H]2[C@]2(O)O[C@](NC(=O)[C@@H]3C[C@@H]4c5cccc6[nH]cc(c56)C[C@H]4N(C)C3)(C(C)C)C(=O)N12	–	inactive
C[C@@H](N)[C@@H](O)c1ccccc1	-7.74% (inactive)	–
Nc1ccc(S(=O)(=O)c2ccc(N)cc2)cc1	-19.9% (inactive)	–
C[C@H]1C[C@@H]2[C@H]([C@@H](O)C[C@@]3(C)[C@H]2CC[C@]3(O)C(=O)CO)[C@@]2(C)C=CC(=O)C=C12	–	inactive
CC(O)(P(=O)(O)O)P(=O)(O)O	–	inactive
COc1cccc(OC)c1C(=O)N[C@@H]1C(=O)N2[C@@H]1SC(C)(C)[C@@H]2C(=O)O	1.82% (inactive)	–

Test: Primary qHTS for Huh7 cytotoxicity: counterscreen for inhibitors of MERS-S pseudotyped particle cell entry (AID 1479147)
Conditions: cell viability read-out; series mostly up to 57.1 µM; activity change, negative = cytotoxicity: at the top concentration

SMILES	activity change, negative = cytotoxicity	outcome
C[C@H](NC(CCc1ccccc1)C(=O)O)C(=O)N1CCC[C@H]1C(=O)O (stereo partly specified)	0.687% (inactive)	–
CCN[C@H]1CN(CCCOC)S(=O)(=O)c2sc(S(N)(=O)=O)cc21	–	inactive
O=C(O)CCCC[C@@H]1SC[C@@H]2NC(=O)N[C@@H]21	–	inactive
O=C(O)c1cc(O)c(O)c(O)c1	–	inactive
Cc1cc(OI)c(C(C)C)cc1-c1cc(C(C)C)c(OI)cc1C	–	inactive
O=C(O)CCC(=O)O	–	inactive
C[C@](O)(CS(=O)(=O)c1ccc(F)cc1)C(=O)Nc1ccc(C#N)c(C(F)(F)F)c1	–	inactive
CO[C@@]1(NC(=O)C(C(=O)O)c2ccc(O)cc2)C(=O)N2C(C(=O)O)=C(CSc3nnnn3C)CO[C@@H]21 (stereo partly specified)	–	inactive
CC(=O)Nc1ccc(C(=O)O)cc1	–	inactive
C[C@@H]1C[C@H]2[C@@H]3C[C@H](F)C4=CC(=O)C=C[C@]4(C)[C@@]3(F)[C@@H](O)C[C@]2(C)[C@@]1(O)C(=O)CO	–	inactive
COCCOC(=O)C1=C(C)NC(C)=C(C(=O)OC(C)C)C1c1cccc([N+](=O)[O-])c1 (stereo unspecified)	–	inactive
NC(=O)c1ccc([N+](=O)[O-])cc1Cl	–	inactive
CO[C@@H]1[C@@H](OC(N)=O)[C@@H](O)[C@H](Oc2ccc3c(O)c(NC(=O)c4ccc(O)c(CC=C(C)C)c4)c(=O)oc3c2C)OC1(C)C	–	inactive
NC(N)=NC(=O)Cc1c(Cl)cccc1Cl	-2.84% (inactive)	–
Nc1ncnc2nc[nH]c12	3.35% (inactive)	–
CCCCCCCCCCC[C@@H](C[C@@H]1OC(=O)[C@H]1CCCCCC)OC(=O)[C@H](CC(C)C)NC=O	–	inactive
COc1cc(NS(=O)(=O)c2ccc(N)cc2)nc(C)n1	3.82% (inactive)	–
CC(=O)OCC(=O)[C@@]1(O)CC[C@H]2[C@@H]3CCC4=CC(=O)CC[C@]4(C)[C@H]3C(=O)C[C@@]21C	–	inactive
COC1CC(=C(c2cccs2)c2cccs2)C[N+](C)(C)C1 (stereo unspecified)	0.853% (inactive)	–

SMILES	activity change, negative = cytotoxicity	outcome
CN[C@@H]1[C@H](O)[C@H](NC)[C@H]2O[C@@]3(O)C(=O)C[C@@H](C)O[C@H]3O[C@@H]2[C@H]1O	–	inactive
CC(C(=O)O)c1ccc2c(c1)CC(=O)c1ccccc1S2 (stereo unspecified)	1.41% (inactive)	–
CCc1cc2c(s1)-n1c(C)nnc1CN=C2c1ccccc1Cl	-8.11% (inactive)	–
CC(=O)Nc1c(I)cc(I)c(C(=O)O)c1I	–	inactive
C[C@]12CC[C@@H]3c4ccc(OC(=O)N(CCCl)CCCl)cc4CC[C@H]3[C@@H]1CC[C@@H]2O	–	inactive
CCCCCCCCCCCCCCCCCC(=O)OCC(O)CO (stereo unspecified)	–	inactive
Nc1cc(C(Cl)=C(Cl)Cl)c(S(N)(=O)=O)cc1S(N)(=O)=O	–	inactive
O=c1oc2ccccc2c(O)c1Cc1c(O)c2ccccc2oc1=O	–	inactive
CC(=O)Nc1ccc(CC(=O)O)cc1	–	inactive
CCCc1ccc(OCC(=O)N2CCN(C(=O)COc3ccc(CCC)cc3OC)CC2)c(OC)c1	–	inactive
CS(=O)(=O)c1ccc([C@@H](O)[C@@H](CF)NC(=O)C(Cl)Cl)cc1	–	inactive
Cc1cc2c(cc1S(N)(=O)=O)S(=O)(=O)CCC2	-12.1% (inactive)	–
CCn1cc(C(=O)O)c(=O)c2cc(F)c(N3CCNC(C)C3)c(F)c21 (stereo unspecified)	-2.84% (inactive)	–
CC(C)[C@H]1C(=O)N2CCC[C@H]2[C@]2(O)O[C@](NC(=O)[C@@H]3C[C@@H]4c5cccc6[nH]cc(c56)C[C@H]4N(C)C3)(C(C)C)C(=O)N12	-7.2% (inactive)	–
C[C@@H](N)[C@@H](O)c1ccccc1	–	inactive
Nc1ccc(S(=O)(=O)c2ccc(N)cc2)cc1	1.68% (inactive)	–
C[C@H]1C[C@@H]2[C@H]([C@@H](O)C[C@@]3(C)[C@H]2CC[C@]3(O)C(=O)CO)[C@@]2(C)C=CC(=O)C=C12	-12.6% (inactive)	–
CC(O)(P(=O)(O)O)P(=O)(O)O	-2.91% (inactive)	–
COc1cccc(OC)c1C(=O)N[C@@H]1C(=O)N2[C@@H]1SC(C)(C)[C@@H]2C(=O)O	0.29% (inactive)	–
